High-throughput results (PubChem BioAssay)
DT40 TDP1 CPT: qHTS for Inhibitors of human tyrosyl-DNA phosphodiesterase 1 (TDP1): qHTS in cells in presence of CPT; chicken DT40 Tdp1-/-;hTDP1 cells + 20 nM CPT, ATP luminescence, 48 h; Potency, µM (doses to about 46.2 µM), for inactives: top-dose activity change, negative = growth inhibition, usual class: inhibitors; 12% of 420,000 active; AID 686979, 2013; note: potency is the fitted concentration of half-maximal effect; nearly all actives have a fitted effect of over 55% in size
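Chicken DT40 Tdp1-/- cells complemented with human TDP1, 400 cells/well, exposed to compounds plus 20 nM camptothecin for at least 48 h at 37 C; viability read as ATP content by CellTiter-Glo luminescence.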
DT40 TDP1 no CPT: qHTS for Inhibitors of human tyrosyl-DNA phosphodiesterase 1 (TDP1): qHTS in cells in absence of CPT | Potency, µM (top dose mostly 46.2 µM), inactives show top-dose activity change, negative = growth inhibition, usual class: inhibitors | DT40 Tdp1-/- hTDP1 cells, no CPT, ATP luminescence, 48 h | AID 686978, 2013 | 15% of 420,000 active; note: potency is the fitted concentration of half-maximal effect; nearly all actives have a fitted effect of over 55% in size
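No-CPT arm: Tdp1-/-;hTDP1 DT40 cells (400/well) plus compounds, incubated ≥48 hr at 37 °C. Readout CellTiter-Glo luminescence.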
Gal4-VP16 FLuc: VP16 counterscreen qHTS for inhibitors of ROR gamma transcriptional activity | Drosophila S2 Gal4-VP16 UAS-luciferase, luminescence, 20 h | Potency, µM (series often up to 53.6 µM), for inactives: at the top dose activity, negative = inhibition, actives largely listed as inhibitors | 3.5% of 310,000 active;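 note: Gal4-VP16 expression switched on by copper sulfate through the metallothionein promoter; potency is the fitted concentration of half-maximal effect; nearly all actives have a fitted effect of over 50% in size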
RORgamma inh: qHTS for inhibitors of ROR gamma transcriptional activity; Drosophila S2 Gal4-RORgamma UAS-luciferase reporter, 20 h; Nuclear receptor ROR-gamma (Mus musculus), P51450; Potency, µM (highest dose often 53.6 µM), inactives show top-dose activity change, negative = inhibition, usual class: inhibitors; 5.4% of 310,000 active; note: potency is the fitted concentration of half-maximal effect; nearly all actives have a fitted effect of over 60% in size
Target sequence (P51450 whole entry, looked up, the tested form may be a part): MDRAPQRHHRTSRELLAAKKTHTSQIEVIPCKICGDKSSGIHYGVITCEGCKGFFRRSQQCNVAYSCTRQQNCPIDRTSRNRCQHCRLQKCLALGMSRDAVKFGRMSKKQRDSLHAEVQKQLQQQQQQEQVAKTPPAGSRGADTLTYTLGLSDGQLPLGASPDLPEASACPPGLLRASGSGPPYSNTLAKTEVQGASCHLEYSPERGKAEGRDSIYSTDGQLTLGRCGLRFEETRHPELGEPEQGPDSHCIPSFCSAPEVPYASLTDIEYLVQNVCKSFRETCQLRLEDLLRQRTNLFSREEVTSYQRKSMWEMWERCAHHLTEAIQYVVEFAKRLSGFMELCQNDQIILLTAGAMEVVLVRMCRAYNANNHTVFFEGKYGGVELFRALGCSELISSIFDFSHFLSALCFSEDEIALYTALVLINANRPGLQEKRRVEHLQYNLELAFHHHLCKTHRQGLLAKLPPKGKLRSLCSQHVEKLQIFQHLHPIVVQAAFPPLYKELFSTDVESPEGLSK
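Read-out: Photinus luciferase luminescence; inhibitors lower reporter signal. Insect Schneider cells with Gal4-ROR gamma fusion under metallothionein promoter, UAS reporter; 700 uM final copper sulfate induction, 20 hr, ambient temperature.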
IL-1B inflam inh: qHTS for Inhibitors of Inflammasome Signaling: IL-1-beta AlphaLISA Primary Screen | THP-1 LPS/ATP IL-1B secretion, AlphaLISA, 16 h; hits give low values | activity change, % at 57.5 µM | 4.7% of 360,000 active | AID 743279, 2014; in the data active = activity change below about -50%; inconclusive = mostly about -30% to -49%
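THP-1 cells pretreated 1 hr with compounds (up to 57.5 uM final), then stimulated with LPS (250 ng/mL final) plus ATP (1.25 mM final); secreted IL-1B measured by AlphaLISA after 16 hr, decreased signal indicating inhibition.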
LDHA inh: qHTS assay for inhibitors of human lactate dehydrogenase; activity change, % (values are at about 110 or 230 µM); 0.15% of 480,000 active; purified LDHA, NADH/diaphorase-resazurin fluorescence; hits give low values; AID 1347041, 2019; in the data active = activity change below about -30%; inconclusive = mostly about -25% to -30%;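 note: plate controls were DMSO wells for no effect and wells without enzyme for full effect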
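Enzyme activity of human lactate dehydrogenase 5 (2 nM; 0.06 mM NADH, 0.2 mM pyruvate, 5 min, RT) is measured via a resazurin/diaphorase fluorescence readout of residual NADH.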
* marks the source's active call; other numbers are inactive results; ? = inconclusive; . = no result given. Shown are actives, neighbours in structure and some others; about 18% of the full set was active somewhere. Unless noted, calls come from the whole dose curve; as a rule, active = well fitted curve in the direction sought with a large enough effect; inconclusive = small, poorly fitted or top-dose-only effect, or another doubt; inactive = no such curve, though single readings can be large; an effect the other way counts as inactive or inconclusive. Unless noted, % is set by controls: 0 for no effect and ±100 for the full control effect.

SMILES | DT40 TDP1 CPT | DT40 TDP1 no CPT | Gal4-VP16 FLuc | RORgamma inh | IL-1B inflam inh | LDHA inh
COc1ccccc1C1OC2=C(Nc3ccc([N+](=O)[O-])cc3N2)C1=O (stereo unspecified) | 13µM* | 13µM* | 4% | -2% | -6 | 3
Cc1cc(NC(=O)c2oc3ccccc3c2C)ccc1-n1cnnn1 | 18µM* | 23µM* | ? | ? | . | -2
Cc1ccc(NC(=O)N2CCc3ccccc32)cc1 | -23% | ? | 10µM* | ? | -8 | -8
CC(C(=O)N1CCCc2ccccc21)N1CCN(c2ccccn2)CC1 (stereo unspecified) | -20% | -1% | 1% | -24% | -5 | -38*
O=C(Nc1ccc(OC(F)(F)F)cc1)C(Cc1ccccc1)C(=O)Nc1ccc(OC(F)(F)F)cc1 | . | . | . | . | . | 5
COc1ccc(/C=C2\N=C(c3ccc(Br)cc3)NC2=O)cc1OC | . | . | . | . | . | -2
CCOC(=O)c1cc(-c2ccccc2)n(CCC(=O)Nc2ccc(C)cc2Cl)c1C | ? | ? | . | . | . | 2
CCN(C(=O)c1cc(S(=O)(=O)N2CCc3ccccc32)cn1C)c1cccc(C)c1 | ? | 13µM* | . | . | . | 3
COc1ccc(CCn2c3c(c(=O)[nH]c2=S)CN(Cc2ccccc2)CN3)cc1OC | ? | -21% | . | . | . | 1
COc1ccccc1N1CCN(c2ncnc3n[nH]c(Br)c23)CC1 | ? | ? | . | . | 16 | -1
C[C@@]12C(=O)N(c3ccccc3)C(=O)N1[C@@H]1c3ccccc3OC[C@@H]1[C@H]2c1ccccc1 | 16µM* | ? | . | . | -6 | -3
Cc1ccc(-c2csc(Nc3ccccc3)n2)cc1C | . | . | . | . | . | 1
COc1ccccc1CNC(=O)c1cc(-c2ccccc2C)nn1CC1CC(c2cccnc2)=NO1 (stereo unspecified) | ? | ? | . | . | -26 | 0
Cc1nc(Oc2ccccc2Cl)c2c3c(sc2n1)CCC3 | . | . | . | . | . | -5
CCC(C)c1ccccc1N1CC(C(=O)N2CCN(c3ccccc3)CC2)CC1=O (stereo unspecified) | 15µM* | 23µM* | . | . | -3 | -4
COc1ccc2c(C)c(CC(=O)NCCCOC(C)C)c(=O)oc2c1OC | . | . | . | . | . | 8
CN1C(=O)/C(=C2\SC(=S)N(NC(=O)c3cccnc3)C2=O)c2ccccc21 | -6% | -2% | ? | ? | 48 | 7
Cc1ccc(NC(=O)COC(=O)c2cc3ccccc3[nH]2)cc1C | . | . | . | . | . | -16
CS(=O)(=O)N1CCN(CCN2C(=O)c3cccc4cccc(c34)C2=O)CC1 | -9% | ? | 7% | 0% | -12 | -1
CC(C)Cn1nc(C(=O)OCC(N)=O)c2ccccc2c1=O | . | . | . | . | . | 1
Cn1c(-c2ccccc2)c(C(=O)CSc2ncc(C(F)(F)F)cc2Cl)c2ccccc21 | . | . | . | . | . | 1
CCCCN1CCNC[C@@H]1Cc1ccc(O)cc1 | -10% | 1% | . | . | 19 | -10
Cc1cccc(NS(=O)(=O)c2cccc(C(=O)N3CCN(C/C=C/c4ccccc4)CC3)c2)c1 | ? | ? | . | . | -54* | -1
CCOC(=O)C1CCCN(C(=O)c2cccc(NC(=O)c3nsc4ccccc34)c2)C1 (stereo unspecified) | 21µM* | 21µM* | . | . | . | 3
COCCCN=C1NN=C(c2cc(C)n(Cc3ccco3)c2C)CS1 | 0.65µM* | 0.029µM* | ? | ? | 35 | 0
O=C(NCCOCCn1c(=O)oc2ccccc21)Nc1ccc(F)cc1F | 10µM* | 12µM* | . | . | . | 0
